PNC assembly inh = blocks assembly of the perinucleolar compartment; actives 3.1% (n = 140,000); PC3M PTB-GFP, PNC prevalence imaging, 16 h; stronger effect = lower value; AID 2417; activity change (PNC), negative = inhibition, % at 10 µM;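 active = readout at or below -70, meaning at least 70% loss of cells showing the perinucleolar compartment, a nuclear body marking cancer cells; inconclusive = readout between -30 and a set limit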;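 note: plate controls were DMSO wells for no effect and camptothecin positive control wells for full effect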
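PC3M cells stably expressing PTB-GFP, 750–1000 cells/well, treated 16 h at 37 °C with compound (23 nl of library stock), in duplicate. After paraformaldehyde fixation and Hoechst stain, imaged at 20x; PNC prevalence scored by image analysis.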
ALDH1A1 block = blocks purified human ALDH1A1 activity | P00352 | Purified ALDH1A1, NADH fluorescence, propionaldehyde substrate | Potency, µM (series often up to 75.3 µM), for the others: at the highest dose activity, negative = inhibition, hits mostly inhibitors | actives 7.3% (n = 220,000);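 note: potency is the fitted concentration of half-maximal effect; plate controls were no enzyme wells and a reference inhibitor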
Target sequence (P00352 whole entry, looked up): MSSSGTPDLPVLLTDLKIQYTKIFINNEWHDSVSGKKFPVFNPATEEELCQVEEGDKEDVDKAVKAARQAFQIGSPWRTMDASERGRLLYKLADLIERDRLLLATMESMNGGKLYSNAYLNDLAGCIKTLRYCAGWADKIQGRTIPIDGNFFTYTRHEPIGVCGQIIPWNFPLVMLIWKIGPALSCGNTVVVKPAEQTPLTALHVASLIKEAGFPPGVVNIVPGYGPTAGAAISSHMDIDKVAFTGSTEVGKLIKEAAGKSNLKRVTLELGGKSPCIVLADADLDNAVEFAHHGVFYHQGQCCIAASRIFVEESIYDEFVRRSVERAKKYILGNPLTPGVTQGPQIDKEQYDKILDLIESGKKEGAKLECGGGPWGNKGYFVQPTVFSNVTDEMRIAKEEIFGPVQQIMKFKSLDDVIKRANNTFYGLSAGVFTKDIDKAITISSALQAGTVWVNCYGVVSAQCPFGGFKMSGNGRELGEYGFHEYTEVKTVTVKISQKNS
HPGD inh = blocks human HPGD enzyme activity; purified HPGD, NADH fluorescence kinetic, PGE2 substrate; Potency, µM, for the others: at the highest dose activity change, negative = inhibition, most hits filed as inhibitors; actives 4.3% (n = 150,000); AID 894; note: potency is the fitted concentration of half-maximal effect
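20 nM HPGD preincubated 15 min at room temperature with compound in 50 mM Tris-HCl pH 8, 0.01% Tween 20. Started with 1 mM NAD+ and 30 uM prostaglandin E2; NADH fluorescence (360/450 nm) read 5 times over 30-s intervals, last minus first.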
* marks the source's active call; other numbers are inactive results; u = inconclusive; x = not tested or not shown; [ ] = another dose, or the depositor's remark. The list is not random: actives were taken first. Their share in the collection is about 11%. Unless noted, calls come from the whole dose curve; as a rule, active = well fitted inhibition curve with a large enough effect (not every such curve was filed as active); inconclusive = small, poorly fitted or top-dose-only effect, or another doubt; inactive = no such curve, though single readings can be large or run the other way. Unless noted, % is set by controls: 0 for no effect and ±100 for the full control effect.

SMILES	PNC assembly inh	ALDH1A1 block	HPGD inh
CCn1c(=O)oc2cc(NC(=O)CCl)ccc21	x	1.6µM*	x
COCc1cc(C)c(C#N)c(=S)[nH]1	9	u	u
NC(=NCCC[C@H](N)C(=O)O)N[N+](=O)[O-]	x	4%	-5%
Cn1c(O)c(/C=C/C=Nc2ccccc2)c(=O)n(C)c1=S	-17	13µM*	x
O=[N+]([O-])c1ccc(-c2[se]c3ccccc3c2I)cc1	x	u	-25%
CC(NC(=O)Oc1ccccc1)C(c1cccs1)N1CCOCC1 (configuration not stated)	54	u	1%
O=C1CC2OCC=C3CN4CC[C@]56c7ccccc7N1C5C2[C@H]3C[C@H]46 (some centres not stated)	x	7%	x
CC1=NN(c2ccccc2)C(=O)C1/C=C1/C(=O)NC(=O)N(c2cc(C)cc(C)c2)C1=O (configuration not stated)	13	-3%	-14%
O=c1c2ccccc2nc(/C=C/c2ccc(O)cc2)n1-c1ccccc1O	x	-12%	x
Clc1cccc(C(Cl)(Cl)Cl)n1	x	1%	-2%
CC1OC(O[C@@H]2C(O)CC(O[C@@H]3C(O)C[C@@H](OC4CC[C@]5(C)[C@H](CC[C@H]6[C@@H]5CC[C@]5(C)C(C7=CC(=O)OC7)C(O)C[C@@]65O)C4)OC3C)OC2C)CC(O)C1O (some centres not stated)	x	18%	-6%
CCC(C)N=Cc1c(O)n(-c2ccccc2)c(=O)[nH]c1=O (configuration not stated)	30	u	u
COc1ccc(C[C@@H]2C(=O)N[C@H](C)C(=O)N(C)[C@@H]3C(=O)N(C)[C@@H](Cc4ccc(O)c(c4)Oc4ccc(cc4)[C@H]3O)C(=O)N[C@@H](C)C(=O)N[C@H](C)C(=O)N2C)cc1	x	11%[13.5 µM]	-1%
CNC(=O)O/N=C/C(C)(C)SC	x	-2%	-9%
C=C(C)C1CNC(C(=O)O)C1CC(=O)O (configuration not stated)	x	2%	4%
Cc1cc(C)cc(N2C(=O)NC(=O)/C(=C\C=C\c3ccco3)C2=O)c1	51	u	10µM*
CCN1CCN(S(=O)(=O)c2ccc(Cl)nc2)CC1	65	25µM*	-2%
CCC(=O)N1CC(=O)Nc2ccc(Br)cc2C1c1ccccc1 (configuration not stated)	x	1%	x
CC(C)(O)[C@H]1O[C@@H]2CC[C@]3(C)[C@@]4(C)c5[nH]c6ccccc6c5C[C@@H]4CC[C@]3(O)C2=CC1=O	x	-6%	-6%
CC1CCCN(C(=O)CN2C3CCC2CC(O)(c2ccc(F)cc2)C3)C1 (configuration not stated)	x	11%	x
CCCN1[C@H](C(=O)OC)C[C@@H]2CC[C@@H](O)C[C@@H]21	x	0%	-8%
c1cncc(C2CCCN2)c1 (configuration not stated)	x	-13%	x
COC(=O)N(c1ccccc1)P1(=S)OCCO1	u	4µM*	8.9µM*
COc1cc(C2C(C#N)=C(N)OC3=C2C(=O)CC(C)(C)C3)ccc1OC(=O)N1CCOCC1 (configuration not stated)	-20	u	-11%
CNCCc1c[nH]c2ccccc12	x	18µM*	x
SMILES	PNC assembly inh	ALDH1A1 block	HPGD inh
O=C1NC(=S)NC(=O)C1=Cc1cccc2cc3ccccc3cc12	x	u	-16%
C[C@@H]1O[C@H](O[C@@H]2CC[C@@]3(C=O)[C@H]4CC[C@@]5(C)[C@@H](C6=CC(=O)OC6)CC[C@@]5(O)[C@@H]4CC[C@]3(O)C2)C[C@H](O)[C@@H]1O	x	u	-6%
O=C1NC(=O)C(=Cc2coc3ccccc3c2=O)C(=O)N1	x	3.5µM*	x
COc1ccc(C(O)c2ccccc2OP(=O)(N(C)C)N(C)C)cc1 (configuration not stated)	-29	-1%	-2%
OC1(c2ccc(F)cc2)CC2CCC(C1)N2Cc1nnnn1C1CCCCC1 (configuration not stated)	-16	0.63µM*	-6%
O=C(Cl)OCc1ccccc1	x	u	-7%
OCC(O)[C@H]1O[C@@H]2O[C@H](C(Cl)(Cl)Cl)O[C@@H]2[C@H]1O (some centres not stated)	x	-4%	1%
N#C/C(=C\c1cccc(O)c1)C(=O)O	x	-9%	-30%
COc1ccc(OC(=O)N(C)C)c(CN(C)C)c1	56	20%	0%
CC(=O)OCOCC(=O)OCO[P+](=O)C(OCOC(C)=O)c1cc([N+](=O)[O-])ccc1Oc1ccc(Br)cc1 (configuration not stated)	x	6%	x
COC(=O)c1ccc(N2C(=O)CC(N3CCC(n4c(=O)[nH]c5ccccc54)CC3)C2=O)cc1 (configuration not stated)	-2	10µM*	-13%
COc1ccc(NC(=O)N2CCC3(CC2)OCCO3)cc1OC	u	16%	1%
CCCCn1c(O)c(C(CC)=NCCN2CCOCC2)c(=O)[nH]c1=O	0	u	-13%
NC(C(=O)O)C1CC(Cl)=NO1 (configuration not stated)	-3	-2%	-7%
O=C1NC(=O)C(=C/C=C/c2coc3ccc(Br)cc3c2=O)C(=O)N1	x	3.2µM*	x
O=C(O)c1cc[c]([Hg][S]c2ncnc3nc[nH]c23)cc1	x	0.89µM*	0.22µM*
ClC1=C(Cl)C2(Cl)C3C(Cl)C(Cl)CC3C1(Cl)C2(Cl)Cl (configuration not stated)	x	-16%	-4%
CC(C)Oc1ccc(Cc2c(O)[nH]c(=O)[nH]c2=O)cc1	11	-10%	-5%
COC1C(O)C(C)O[C@H](OC2CC[C@@]3(C=O)C4CC[C@]5(C)C(C6=CC(=O)OC6)CC[C@@]5(O)C4CC[C@@H]3C2)C1O (some centres not stated)	x	-4%	-7%
CN(C(=O)Oc1ccc([N+](=O)[O-])cc1)c1ccccc1	u	u	-5%
Cc1ccccc1CN1CCN(C(=O)Cc2ccccc2)CC1	x	-8%	x
COc1ccc(/C=C2\C(=O)NC(=O)N(CCC3=CCCCC3)C2=O)c(OC)c1	-12	0.32µM*	20µM*
CC(=O)OC1C[C@]2(C)C(C(C)=O)CCC2C2CCC3=CC(=O)CC[C@@]3(C)C12 (some centres not stated)	x	u	0%
CCOC(=O)CSCCOc1ccc(C=C2C(=O)NC(=O)NC2=O)cc1OC	x	13µM*	x
CC(=O)O[C@@H]1C[C@@]2(C)C(c3ccoc3)C[C@H]3O[C@]32[C@]2(C)C(=O)C(O)=C3C(C)(C)C(=O)C=C[C@]3(C)C12 (some centres not stated)	x	1%	-8%
SMILES	PNC assembly inh	ALDH1A1 block	HPGD inh
CN(C)c1ccc(C=C2C(=O)NC(=S)NC2=O)cc1[N+](=O)[O-]	x	11µM*	x
CCCCCCCCCCCCCC(=O)O[C@@H]1[C@@H](C)[C@@]2(O)[C@@H](C=C(CO)C[C@@]3(O)C(=O)C(C)=C[C@@H]23)C2C(C)(C)[C@@]21OC(C)=O (some centres not stated)	x	-14%	-22%
CC1CCCN(C(=O)c2ccc(N3CC4CC(C3)c3cccc(=O)n3C4)c([N+](=O)[O-])c2)C1 (configuration not stated)	-116*	7.9µM*	18µM*
CSc1ccc(C(=O)C(C)(C)N2CCOCC2)cc1	u	8.9µM*	-7%
CCCC[N+](=O)[O-]	x	u	-5%
COC[C@H]1OC(=O)c2coc3c2[C@@]1(C)C1=C(C3=O)[C@H]2CCC(=O)[C@@]2(C)C[C@H]1OC(C)=O	x	28µM*	32µM*
N#Cc1ccc(CN2CC3(CCNCC3)C2)cc1	x	9%	-4%

Screens deposited in PubChem by National Center for Advancing Translational Sciences (NCATS).
